Experimental data from PubChem BioAssay AID1159506 (National Center for Advancing Translational Sciences (NCATS), 2015).
Whole data set: some 59,000 sequences, median the read-out near -0.00055, cut for the lowest 2% near -2. The entries come from a sample that favours the lowest values as a whole.

Experiment: Identification of proteins required for the processing of the EWS-FLI1 nascent transcript;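 note: robust z of luciferase light less the median z of siRNAs with the same seed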
Conditions: TC32 Ewing sarcoma NR0B1-luc vs CMV-luc (EWS-FLI1 target promoter against control promoter), 48 h; screened at 20 nM (by protocol)
In short: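 Readout: OneGlo luminescence, 48 h post-transfection, TC32-NR0B1-luc vs TC32-CMV-luc in parallel. siRNA 20 nM final, RNAiMax lipid, 600 cells/well; z-score-MAD transformed, then seed-adjusted.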

Sequence	seed-corrected z-score
UAUCUUUCCUGGUAUGUCA against LPCAT3	-0.533
UUGCGAACAUUGCCUGUGC against MEP1A	0.216
UACGAUGAUAGCCUUGACC against CNOT10	-0.215
UCCCAACCCAGUCAUAACC against BEST3	0.332
UCCUUGUCGACAACGAGUG against GAPVD1	-3.68
UUUGUUGGAACCCAAGAGC against BLID	-2.2
AAAGCGAGUUUUCUCAUCC against COPA	-4.21
UCUUUGCCUAGUGUGGUUU against TAF9	-0.576
ACUGUUCCCAACAAGGUCC against UBXN4	1.66
UUCUUUCUGAGUCUGGUUA against RPL35	-3.01
AUUCUCACCAGACAUCCUG against KRT74	1.12
UCAUCUACGAUAUUCAUGA against ADAMTS14	-0.269
UCUGUGAGGAAUGCUGUCC against RFT1	-2.48
UUUCAUCCUAGAAACUCCC against SLC45A3	0.412
UAUCUUAUUUCAUCGUUUC against PTGS1	-0.545
UUUGUUUCGCUGGUCUUUG against RYBP	-2.49
UUCAUGACAGUGACGAUGC against ITPR3	-0.0506
UAGGUUGUGACUGGUGGUG against ARID5A	-3.43
UAUUCGAGCGCAGUGCUGG against C10orf67	-0.133
UCCAGUAAAAGGCUGAGCG against LGI1	-3.39
UUUUGUGCCUUCGUUAACC against ADAM9	-0.742
AAGCUUGCCAAUACCCUGG against RPLP2	-2.77
AAUGAAUCAAAUGUAACGG against PNPT1	-0.376

Sequence	seed-corrected z-score
UUCUUUCACGCUUAGUUUC against LOC729978	0.995
UGAAAUAUCUCCAGGAUCU against EFCAB12	0.249
UCUACUGUCAUUGAGACCA against SNRPB	-2.67
AUUCCUGACAUUCACAUGC against ZNF439	0.169
UAAGCAACAGGAGCUCAGU against KRT6B	0.507
UAUUCGUUAUCAAAUUGUG against TMOD3	0.393
UGCGUUUUCAGCUGGUUAC against MYNN	-3.83
AAACCUUUUGCAUCUAUGG against GSTA12P	0.753
AACUGGACUGGAAUUGUUU against CXCR1	-0.419
UCUCGAAACACCCUACUCC against MKNK1	0.234
UCACGAAGAGUUGCAACUG against ALB	-3.99
UAUGUAUCUACCCAUCCGC against ATG3	-1.27
UACCCAAUAAAGGUCUACC against LMO2	0.642
UUUUCUGCAGCUUUAAGGG against IL17C	1.34
UUCUGUAUUCUUCAGCGUG against OR4C16	-0.379
UUUCUUUUCGGCUCUAGGG against NKX2-5	-1.12
UUCAGGGCAUUUAAAGGGC against ZNF629	-0.898
UUAGAGUUGGUGAUGAGCA against GALK1	1.7
AAAGGAAAAACCUAUUUUC against LOC728254	0.573
UUCGGUAUCGUCUGUAUCC against USP8	-1.37
UACAGGUAAACAGGUCGUG against SKINT1L	-3.34
UACGAUCAAAGGUUGAUUC against ATF7IP	-4.54
UAUGCUCCUCCCGACAAGU against HMGB1P1	0.175

Sequence	seed-corrected z-score
UUUACUGGGAUAGUUAAUC against C2CD4A	1.08
UAUAACUUGAGAGUAGCUC against POPDC2	0.283
AGCUUUUCCAAAACCGUGC against NGDN	2.14
AACUGUUCCAUCGACUUGG against RASAL1	-0.492
UACUUGACGAUGUUGCGCG against ADGRL1	-0.114
UAAGAAAAAGCGGAGUUCG against FZD7	0.0443
AUGACUUUUAGUGUAAUCC against LOC439994	-2.2
UUUGGUAGAAAAUUGCAGA against FJX1	-0.707
UUCAGCAUUUGAUUCAAUC against HTRA4	-0.127
AGAAGGAACAUGCGUGCAG against TTC34	1.38
AUAUGAUUAGGUAGGUUUG against GDPD2	0.805
UGAGGUACAGUGAACAAGG against TMEM110	-0.57
UGGUAUAUAAGGGAUGAGC against ZNF611	-2.07
UUUGUUAGUCAGGUAUUCC against CCDC121	2.03
UUUUCUACAGCUCUCACUC against CREB3	-2.05
UCCCGAAUAACCAUUGAGC against RFX3	-0.206
UACAAGUCAAGCUCUCACA against LOC727799	-0.236
UAAAUUUGUCGAGUUGCUC against CFAP99	0.485
UUUGGUAUCUCCGACCACC against UCP2	0.898
AUUCCGACCAUGGUAAAUG against NAAA	0.829
AGAGUUCAAAUGUAUUGUC against KLHL21	-1.34
AUGUUUCCCAUAACAGUGG against OR4D2	-3.19
UUAAGUUGAUCUGUACUGC against FAM117B	-0.0872

Sequence	seed-corrected z-score
ACGGUUUCAAUAUCUAACG against FAM160B1	-14.4
UUGCUCACAAUAAAAUAGC against GPR89A	-0.56
UGUCCUACCACAGUCUUCA against LINC00703	-0.2
UUUAAUGUAACUCCCACUU against DLGAP2	0.4
UCUUUAUCACGGUCAAAUG against GPALPP1	-0.108
ACUGGAGAUAGUGCUGUUG against SUN2	-4.61
UACUGAGUAGUAGUUGGGC against DISP3	-2.25
UUCACCAUAAACACGAUCC against DPM1	0.428
UCGGUAACAAAAAUUAGUG against RNF217	0.42
AAAGACUCCAUAUAGACGG against ROR1	-0.522
UAUCUUCUAAUGCAAUCCU against RTP2	0.814
UUGACUACGAUGAGCUUGC against ETV3L	1.16
UUGGGCAUAAUGGAAGCUG against EIF2B2	-1.39
UUUGAUAACAGUUCACUGG against PLAG1	1.2
UCAGUGCACGCAACUGUGU against TNXB	0.0625
UUCGUGUUUUGAAUCUUGG against B4GALT2	1.23
UUCAUAACUCUGUUGUGCC against FNBP1L	0.0737
UCUUGCAACAGAGCCCUGA against TESK1	-0.681
UAUCUGGUAUGCUACGUCC against CCDC7	0.683
UUAGGUCUCUGAAGUUUUC against NUTM2A-AS1	-0.188
UAUGUGCUGGUGAUCCUUC against DEAF1	0.839
UUUUUCGACAGGAAAGUGU against C5orf60	0.245
UUUGUUGACUGCUUGACUG against METAP1D	0.33

Sequence	seed-corrected z-score
UAUGUCUUCACGCAGCCGC against PI4KAP2	-1.12
UUAGUUGCUGACUUUCUCC against TRAPPC9	-2.06
AUAGGAAGAACUCUGUUUG against SCHIP1	-2.03
UCCUGGAUGCGAUUUAUGG against DDRGK1	-0.145
UGCCUUUGGAGGAUCUGCG against HLA-F	-0.923
UCAGUUUGUAGUCAGAGCC against AP3S2	0.309
UCAGUGACAACAUCACGGC against PPP2R5D	0.201
UAUUAGGUCUUAUUUAUUC against NXNL2	0.499
UUUCAUUCGGUGAAAGUCC against MTFR1L	-0.547
AAAGAUACAGGUUAAAGGC against HIST2H2BF	-0.321
ACUUUCACAACGAUUUUCU against RPL34P34	-2.47
UCUAGGAAAAGGACUCGGC against IKZF2	0.168
UUCUUAUCAAGAAUAGUCC against PTER	-0.285
UACACGUACGGGAUAUUUG against HTR3A	-0.067
UGGUUUUAGAGGAAUAGGG against SLC51A	-0.953
UAUUCUACCUCGUACCUCC against TBC1D22B	-0.239
AAUCUUGGUCUUACUGUCC against PKN1	-1.59
AUGCGAACCUCAUAGGUGG against SNX12	-0.364
AAUGAUUGCACUAAUCUUC against IK	-3.4
AAACGUACAUGAUGGGAGC against GPR155	-0.807
UCCGGAUACACUUCACUAC against ANXA6	-0.467
UUUGUCGUCACUGUAUUCC against ING5	-0.505
UUUCUUAGAAAGCGGUUCC against MORN5	-0.0295

Sequence	seed-corrected z-score
UACAGUGACGAGAAGUUCU against RALGDS	0.583
UAACUUAGAAUUCCAUUUU against DMRTA2	0.067
UAUAGGCAAAGCUAUCUCC against RBM15B	-0.465
UAUUGAACUUCAAGGGUCG against EFTUD2	-2.91
UACGCUUGAAGUACCGAUG against SLC7A1	-2.19
UGCAUUCCCACCAAUGUUG against EIF2B2	-0.2
UCUGUCUAAAUAACUUAUU against NAT8L	-0.913
UAUAGAGGAAAGCUAUGCC against ERCC6L	0.528
UCAGGUGUAGGAUUCCGAC against XAGE2	-2.85
UUCAUGUUCAGAGUCAACG against SSRP1	1.02
ACUGUAAUUACUAAGAUCU against CXCR2	-1.37
UCUGUAUCAAUGAUUAAAC against ICE2	0.6
UACCGAUUGUGAAUGAACC against NHS	-17
UUGGUAAACAUCUCCAGGC against TRIM63	1.24
ACGGCCUCCACUAUGUUUC against RPS26P31	0.368
UUUUCAAACAGGUAACAGC against ATM	0.359
UAUCAGACAAUUCAUCCGG against LONRF2	-0.662
AAACUCAUCACUCCAGUAC against PARP12	0.00618
